Source: PubChem BioAssay (National Center for Advancing Translational Sciences (NCATS))
12-LOX inh – blocks human arachidonate 12S-lipoxygenase; AID 1671190; P18054; purified 12hLO, xylenol orange hydroperoxide absorbance; 580,000 compounds, 1.1% hits; Potency, µM (doses to about 108 µM), without a hit: at the highest dose activity change, negative = inhibition, actives largely listed as inhibitors
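Hydroperoxide product was detected by ferrous iron/xylenol orange as the 573 to 405 nm absorbance ratio. Arachidonic acid at 40 uM (final) was turned over for 30 min at room temperature by 150 nM human 12hLO, pH 7.0 Hepes buffer, after 15 min compound preincubation.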
TDP1 cell CPT – growth inhibition of DT40 Tdp1-/-;hTDP1 cells with camptothecin (screen for TDP1 inhibitors); 420,000 compounds, 12% hits; Potency, µM (titrated, usually from 46.2 µM), for the others: at the highest dose activity change, negative = growth inhibition, most hits filed as inhibitors; chicken DT40 Tdp1-/-;hTDP1 cells + 20 nM CPT, ATP luminescence, 48 h; further: nearly all actives have a fitted effect of over 55% in size
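Chicken DT40 Tdp1-/- cells complemented with human TDP1, 400 cells/well, exposed to compounds plus 20 nM camptothecin for at least 48 h at 37 C; viability read as ATP content by CellTiter-Glo luminescence.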
Gal4-VP16 FLuc – Gal4-VP16 reporter inhibition counter-screen; AID 2546; Potency, µM (titrated, usually from 53.6 µM), inactives show at the top dose activity, negative = inhibition, hits mostly inhibitors; Drosophila S2 Gal4-VP16 UAS-luciferase, luminescence, 20 h; 310,000 compounds, 3.5% hits;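 further: Gal4-VP16 expression switched on by copper sulfate through the metallothionein promoter; nearly all actives have a fitted effect of over 50% in size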
RORg inh – blocks mouse ROR gamma transcriptional activity | Drosophila S2 Gal4-RORgamma UAS-luciferase reporter, 20 h | Potency, µM (highest dose often 53.6 µM), without a hit: at the top dose activity change, negative = inhibition, usual class: inhibitors | P51450 | AID 2551 | 310,000 compounds, 5.4% hits; further: nearly all actives have a fitted effect of over 60% in size
Target sequence (P51450 whole entry, looked up, the tested form may be a part): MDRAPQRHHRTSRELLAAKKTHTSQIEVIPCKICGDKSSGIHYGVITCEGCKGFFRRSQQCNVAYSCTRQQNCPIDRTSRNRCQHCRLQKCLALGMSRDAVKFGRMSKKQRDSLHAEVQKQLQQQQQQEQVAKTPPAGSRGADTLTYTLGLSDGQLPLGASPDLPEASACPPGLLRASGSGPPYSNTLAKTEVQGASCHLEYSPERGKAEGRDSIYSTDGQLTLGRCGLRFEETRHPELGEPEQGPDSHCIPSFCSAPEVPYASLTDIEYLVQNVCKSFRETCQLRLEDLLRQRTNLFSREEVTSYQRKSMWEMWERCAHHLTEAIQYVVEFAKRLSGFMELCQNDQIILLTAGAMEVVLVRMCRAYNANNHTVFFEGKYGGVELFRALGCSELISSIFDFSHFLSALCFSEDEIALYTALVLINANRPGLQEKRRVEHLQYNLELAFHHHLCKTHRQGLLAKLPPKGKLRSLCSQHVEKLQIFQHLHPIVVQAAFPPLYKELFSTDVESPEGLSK
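Using a luciferase readout, inhibitors were identified by reduced reporter activity in Drosophila cells coexpressing a copper-inducible Gal4–ROR gamma fusion and UAS-driven Photinus luciferase, incubated 20 hr after 700 uM copper sulfate.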
DT40 TDP1 no CPT – qHTS for Inhibitors of human tyrosyl-DNA phosphodiesterase 1 (TDP1): qHTS in cells in absence of CPT | DT40 Tdp1-/- hTDP1 cells, no CPT, ATP luminescence, 48 h | Potency, µM (top dose mostly 46.2 µM), inactives show at the highest dose activity change, negative = growth inhibition, hits mostly inhibitors | 420,000 compounds, 15% hits; further: nearly all actives have a fitted effect of over 55% in size
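A cellular qHTS used chicken DT40 cells lacking endogenous Tdp1 but carrying stably transfected human TDP1. Compounds were applied without camptothecin, and cell growth kinetics were judged by ATP-dependent luminescence after ≥48 hr.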
ELG1 repair inh – ELG1-dependent DNA repair inhibition | AID 504467 | Potency, µM (doses to about 46.1 µM), for the others: top-dose activity change, negative = inhibition, usual class: inhibitors | HEK293T ELG1-luciferase reporter, luminescence, 16 h; DNA damage induced by 5-fluorouridine | 330,000 compounds, 2.3% hits; further: nearly all actives have a fitted effect of over 55% in size
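Quantitative HTS, concentration-response format. 2,000 cells/well co-treated with 5-fluorouridine and compound, 16 hr in 5% CO2 at 37 °C; ONE-Glo luminescence read after 30 min.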
* hit, by the source's call; ? = inconclusive; . = no result given; [ ] = remark or other dose. Shown are actives, neighbours in structure and some others; about 15% of the full set was active somewhere. The call rests on the fitted dose curve; in most records, active means well fitted curve in the direction sought with a large enough effect; inconclusive means small, poorly fitted or top-dose-only effect, or another doubt; inactive means no such curve, though single readings can be large; an effect the other way counts as inactive or inconclusive. On the % scale 0 is the no-effect control and ±100 the full control effect; potency means the concentration at half of the fitted maximal effect.

SMILES | 12-LOX inh | TDP1 cell CPT | Gal4-VP16 FLuc | RORg inh | DT40 TDP1 no CPT | ELG1 repair inh
Cn1c(N)c(C(=O)COC(=O)Cc2ccc(Cl)cc2)c(=O)n(C)c1=O | 2% | -26% | . | . | ? | -2%
CNC(=O)[C@@H]1CN(C(=O)CCc2cc(OC)no2)C[C@H]1c1n[nH]c(C)n1 | 28% | . | . | . | . | .
CCc1cc(C(c2ccc(OC)cc2)N2CCOCC2)c(NC(=O)c2ccco2)s1 (stereo not drawn) | 7.1µM* | . | . | . | . | .
CN(C)C[C@H]1O[C@@H](CO)[C@@H](O)[C@H]1N1CCCC1 | 47%[176 µM] | . | . | . | . | .
COc1cc2onc(C3CCN(C(=O)C(C)(C)C)CC3)c2cc1OC | -4% | . | . | . | . | .
O=C(Cn1ncc2c3ccccc3n(Cc3ccccc3F)c2c1=O)NCc1ccccc1Cl | -15% | 21µM* | . | . | 18µM* | .
COc1ccc(NC(=O)C2CCN(C(=O)c3ncn4c3COC(c3ccccc3)C4)CC2)cc1OC (stereo not drawn) | -3% | . | . | . | . | .
CCCCNC(=O)c1nc(-c2cc3ccccc3[nH]2)oc1-c1cccc(C(F)(F)F)c1 | -1% | 15µM* | . | . | ? | .
Cc1sc(NC(=O)c2cc(-c3ccc(Cl)cc3)nc3ccccc23)c(C(N)=O)c1C | ? | 8.2µM* | ? | ? | 10µM* | -5%
C[S+](=O)([O-])CCn1ncc2cc(OCc3cccc(-c4cccnc4)c3)ccc21 | 13%[176 µM] | . | . | . | . | .
COC(=O)[C@@]12C[C@@H](CC(=O)NCc3cccc(C(F)(F)F)c3)C(=O)N(Cc3cccc4ccccc34)C1=CCC(C)(C)C2 | 6% | 16µM* | . | . | 16µM* | .
COc1ccc(-c2nc(CNC(=O)Nc3ccc(C)c(Cl)c3)c(C)o2)cc1 | 0% | . | . | . | . | .
COc1ccc(OCc2cc(C(=O)N3CCCC(CO)C3)no2)c2ccccc12 (stereo not drawn) | ? | ? | 17% | 0% | 15µM* | ?
COc1ccc(CCNC(=O)c2cc3c(=O)n(C)c4ccccc4c3s2)cc1OC | -22% | -7% | . | . | ? | .
Nc1sc(Cc2ccccc2)cc1C(=O)NC1CCCCC1 | -22% | ? | . | . | 15µM* | .
Cc1ccc(NS(=O)(=O)c2ccc(-c3cc(C)no3)cc2)c(Br)c1 | ? | 12µM* | . | . | 8.2µM* | .
S=C(NCc1ccc2c(c1)OCO2)Nc1ccc(-c2nc3ccccc3[nH]2)cc1 | ? | 21µM* | 25% | ? | 18µM* | ?
Cc1cc(C)cc(N2C(=O)CSC23C(=O)N(CC(N)=O)c2ccccc23)c1 (stereo not drawn) | 3% | 4% | . | . | 11% | .
O=C(N/C=N/OCc1ccc(Cl)cc1Cl)NOCc1ncc(C(F)(F)F)cc1Cl | ? | ? | -10% | -22% | 15µM* | ?
FC(F)(F)c1ccccc1NC(=S)Nc1ccccc1 | 14% | -1% | -2% | ? | -9% | 5%
CC(=O)c1ccc(N2CCN(c3ccc(C(F)(F)F)cn3)CC2)cc1 | -2% | -19% | -4% | ? | ? | -4%
Nc1ccnn1C1CCCCC1 | -2% | . | . | . | . | .
O=C1CCC[C@@H]2[C@@H](Cc3ccccc3)[C@@H](Nc3ccccc3)C[C@@H]3CCN1[C@@H]32 | . | ? | . | . | 11µM* | .
COc1ccc(C)cc1-n1nnnc1SCc1noc(CC(C)C)n1 | -19% | . | . | . | . | .
O=C1CC2(CCN(C(=O)c3ccccc3F)CC2)CN1C/C=C/c1ccccc1 | 27% | . | . | . | . | .
O=C(NCc1ccccn1)C1CCCN(S(=O)(=O)c2cc(Cl)ccc2Cl)C1 (stereo not drawn) | . | 9.2µM* | . | . | 8.2µM* | .
CC(C)N1C(=O)C(CC(=O)NCC2CCN(Cc3ccccc3F)CC2)=C2CCCCC21 (stereo not drawn) | 10% | . | . | . | . | .
CCc1ccc(NC(=O)Cn2c(=O)n(Cc3ccc(C)cc3)c(=O)c3cccnc32)cc1 | -11% | ? | . | . | -11% | .
